The values below come from PubChem BioAssay (NCI).

Among the test systems are HT29 colon; SNB-75 CNS; SNB-19 CNS; U251 CNS; PC-3 prostate; SK-MEL-5 melanoma; UACC-62 melanoma; LOX IMVI melanoma; SK-MEL-28 melanoma; SK-MEL-2 melanoma.
What all share (assay): NCI-60 one-dose screen, 48 h (100 = growth as untreated, 0 = no growth, -100 = all killed)
What all share (details): 10 µM unless noted

About 83,000 compounds went through this panel and 20% of them were active in at least one assay; those are over-represented in the sample as a whole.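 Method: cells in 96-well plates; compound added at one concentration; 48 h incubation; percent growth measured; values under 10 scored active.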 Unmarked numbers belong to inactive results. Calls of active or inactive are those of the source.

On to `Nc1nc2ncc(CCNc3ccc(C(=O)NC(CCC(=O)O)C(=O)O)cc3)nc2c(=O)[nH]1` (centres undefined), for which the growth in the assay on HT29 colon was 109%; in the assay with SNB-75 CNS, 81.3%; with SNB-19 CNS, 111%; with U251 CNS, 100%; in the assay with PC-3 prostate, 106%; with SK-MEL-5 melanoma it was 98.9%. The growth was 99.6% in the assay on UACC-62 melanoma, 98.3% in the assay with LOX IMVI melanoma, 125% with SK-MEL-28 melanoma and 2.9% (active) in the assay on SK-MEL-2 melanoma.

In the case of `S=C(c1ccccc1)N1CCN(c2cccc(Cl)c2)CC1`, the growth is 94.8% in the assay on HT29 colon; 110% in the assay with SNB-75 CNS; 107% in the assay on SNB-19 CNS; 99.6% in the assay with U251 CNS; 75.3% in the assay on PC-3 prostate; 95.6% in the assay with SK-MEL-5 melanoma. Besides, the growth with UACC-62 melanoma was 91.1%; in the assay with LOX IMVI melanoma, 105%; with SK-MEL-28 melanoma, 121%.

On to `CCOC(=O)C1=C(C)N2C(=NC3=C(CCC/C3=C\c3ccc(Cl)cc3)C2c2ccc(Cl)cc2)S1` (centres undefined), for which the growth was -54.3% (active) in the assay on HT29 colon; 64.2% with SNB-75 CNS; 55.4% in the assay on SNB-19 CNS; -100% (active) in the assay on U251 CNS; 24.3% in the assay with PC-3 prostate; 40.8% in the assay with SK-MEL-5 melanoma. The growth is 54.7% in the assay on UACC-62 melanoma, -100% (active) in the assay on LOX IMVI melanoma, 48.8% in the assay on SK-MEL-28 melanoma and 76.6% with SK-MEL-2 melanoma.

As for `CCCc1cccc(CCC)c1O`, the growth in the assay with HT29 colon is 103%; in the assay on SNB-75 CNS, 118%; in the assay on SNB-19 CNS it was 109%; in the assay on U251 CNS, 85.7%; with PC-3 prostate it was 100%; with SK-MEL-5 melanoma, 104%. Further, the values for the growth with UACC-62 melanoma, with LOX IMVI melanoma and with SK-MEL-28 melanoma were 107%, 100% and 117%, respectively.

For the compound `COc1ccc2c(c1)/C(=C\c1c[nH]c3ccc(F)cc13)C(=O)N2`, the growth is 86.1% in the assay with HT29 colon; 86.7% with SNB-75 CNS; 93.9% with SNB-19 CNS; 83.4% in the assay with U251 CNS; 84% in the assay on PC-3 prostate; 97% in the assay with SK-MEL-5 melanoma. In addition, the growth in the assay on UACC-62 melanoma was 90.7%; in the assay with LOX IMVI melanoma, 74.3%; in the assay on SK-MEL-28 melanoma, 105%.

As for `CNc1ccc(CSc2ccc(Cl)cc2)cc1`, the growth in the assay with HT29 colon was 109%; in the assay on SNB-75 CNS it was 95.4%; in the assay on SNB-19 CNS it was 89.5%; in the assay with U251 CNS, 97.4%; with PC-3 prostate, 72.9%; in the assay with SK-MEL-5 melanoma it was 97.9%. For the same compound, the growth with UACC-62 melanoma is 83%; with LOX IMVI melanoma it was 103%; with SK-MEL-28 melanoma, 112%.

Consider `O=C1/C(=N/O)CCc2ccccc21`, for which the growth with HT29 colon was 101%; with SNB-75 CNS it was 82.2%; in the assay with SNB-19 CNS it was 100%; in the assay with U251 CNS, 103%; in the assay on PC-3 prostate, 59.8%; in the assay with SK-MEL-5 melanoma, 102%. For the same compound, the results for the growth in the assay with UACC-62 melanoma, in the assay with LOX IMVI melanoma and in the assay with SK-MEL-28 melanoma were 87.6%, 76.5% and 121%, respectively.

With `O=C(c1ccccc1)c1ccccc1Cl`, the growth is 92.9% with HT29 colon; 88.8% with SNB-75 CNS; 97.1% in the assay with SNB-19 CNS; 99% in the assay with U251 CNS; 96.1% in the assay on PC-3 prostate; 105% with SK-MEL-5 melanoma. Moreover, the figures for the growth in the assay on UACC-62 melanoma, with LOX IMVI melanoma and in the assay on SK-MEL-28 melanoma were 99.6%, 107% and 103%, respectively.

Regarding `CCOC(Cc1c(N)[nH]c(=S)[nH]c1=O)OCC`, the growth in the assay on HT29 colon is 99.2%; with SNB-75 CNS, 96.7%; with SNB-19 CNS, 106%; with U251 CNS, 103%; in the assay with PC-3 prostate it was 95.3%; in the assay on SK-MEL-5 melanoma, 95.5%. Besides, the growth was 104% in the assay with UACC-62 melanoma, 95.3% with LOX IMVI melanoma, 102% in the assay on SK-MEL-28 melanoma and 124% in the assay with SK-MEL-2 melanoma.

Consider `O=C(CSc1nc2c(n1Nc1ccccc1)-c1ccccc1SC2)Nc1nc(-c2ccc(Cl)cc2)cs1`, for which the growth in the assay with HT29 colon was 68.4%; in the assay with SNB-75 CNS it was 44.8%; in the assay on SNB-19 CNS it was 80.5%; in the assay with U251 CNS it was 34.4%; in the assay on PC-3 prostate, 72.2%; in the assay with SK-MEL-5 melanoma, 88.1%. The growth in the assay with UACC-62 melanoma was 83.3%; with LOX IMVI melanoma, 30.4%; with SK-MEL-28 melanoma it was 72%; in the assay on SK-MEL-2 melanoma it was 111%.

`C/C(=N\N1CC(=O)NC1=O)c1ccc([N+](=O)[O-])o1`: the growth in the assay with HT29 colon is 102%; in the assay with SNB-75 CNS, 96.4%; in the assay with SNB-19 CNS, 99.3%; in the assay on U251 CNS, 102%; with PC-3 prostate, 93.8%; with SK-MEL-5 melanoma, 93.4%. Besides, the growth with UACC-62 melanoma is 83.2%; with LOX IMVI melanoma, 67.5%; in the assay with SK-MEL-28 melanoma it was 117%; in the assay with SK-MEL-2 melanoma it was 106%.

`COc1c(O)cc2oc3cc(O)c(CC=C(C)C)c(O)c3c(=O)c2c1C/C=C(\C)CCC=C(C)C`: the growth in the assay with HT29 colon is 26.7%; in the assay with SNB-75 CNS, 84.6%; with SNB-19 CNS, 80.5%; in the assay on U251 CNS it was 24.1%; with PC-3 prostate it was 19.5%; with SK-MEL-5 melanoma it was 86.6%. Besides, the growth in the assay on UACC-62 melanoma was 98.9%; in the assay on LOX IMVI melanoma, -85.8% (active); in the assay on SK-MEL-28 melanoma, 94.4%; with SK-MEL-2 melanoma it was 75.3%.

In the case of `COc1cccc2c1C(=O)c1c(O)c3c(c(O)c1C2=O)C[C@@](O)(/C(C)=N/NC(=O)c1cccc([N+](=O)[O-])c1)C[C@@H]3OC1CC(N)C(O)C(C)O1` (some centres undefined), the growth with HT29 colon was -53.7% (active); with SNB-75 CNS, -34.2% (active); in the assay on SNB-19 CNS, -20.8% (active); in the assay with U251 CNS, -29% (active); in the assay with PC-3 prostate, -35% (active); in the assay with SK-MEL-5 melanoma, -100% (active). Further, the growth is -93.9% (active) in the assay with UACC-62 melanoma, -33.3% (active) in the assay with LOX IMVI melanoma, -66.7% (active) with SK-MEL-28 melanoma and -73.6% (active) with SK-MEL-2 melanoma.

In the case of `COc1cc(/C=C2\CCC/C(=C\c3ccc(OCC4CO4)c(OC)c3)C2=O)ccc1OCC1CO1` (centres undefined), the growth is -15% (active) in the assay on HT29 colon; 51.4% in the assay with SNB-75 CNS; 63.4% with SNB-19 CNS; 12.7% in the assay on U251 CNS; 50.7% with PC-3 prostate; 18.4% with SK-MEL-5 melanoma. In addition, the growth in the assay with UACC-62 melanoma was 3.6% (active); with LOX IMVI melanoma, -59.9% (active); with SK-MEL-28 melanoma it was 14.8%; with SK-MEL-2 melanoma it was 49.7%.
